Screening results from PubChem.
TDP1 block: qHTS Assay for Inhibitors of Tyrosyl-DNA Phosphodiesterase (TDP1) | Tyrosyl-DNA phosphodiesterase 1 (Homo sapiens), Q9NUW8 | recombinant TDP1, AlphaScreen DNA substrate cleavage | Potency, µM (series often up to 130 µM), usual class: inhibitors | 350,000 tested, 0.28% active | AID 485290, 2010; also: nearly all actives have a fitted effect of over 40% in size
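Signal: AlphaScreen proximity between streptavidin donor and anti-FITC acceptor beads on intact substrate. Reaction: Tdp1 1 nM, substrate 15 nM final, 5 min RT after 15 min compound preincubation.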
RECQ1 inh-1: qHTS Assay for Inhibitors of RecQ-Like Dna Helicase 1 (RECQ1); AID 2549, 2010; 240,000 tested, 0.54% active; ATP-dependent DNA helicase Q1 (Homo sapiens), P46063; Potency, µM (highest dose often 57.3 µM), usual class: inhibitors; RECQ1 DNA unwinding, red fluorescence kinetic read; also: nearly all actives have a fitted effect of over 30% in size
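RECQ1T1 50 nM; forked duplex (20 bp + 30-nt ss tails) 200 nM, ATP 2 mM final; pH 8.0, 2 mM MgCl2, 2.5 ug/ml poly(dI-dC); 15 min compound preincubation; discontinuous kinetic read over 2 h at RT.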
APEX1 inh: qHTS Assay for Inhibitors of the Human Apurinic/apyrimidinic Endonuclease 1 (APE1). recombinant APE1, TAMRA/BHQ-2 abasic DNA cleavage fluorescence. DNA repair nuclease/redox regulator APEX1 (Homo sapiens), P27695. 350,000 tested, 0.35% active. Potency, µM (doses to about 65.8 µM), usual class: inhibitors; also: nearly all actives have a fitted effect of over 55% in size
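APE1 at 0.75 nM preincubated 15 min at room temperature with compound. Reaction then started with 50 nM double-stranded THF-abasic substrate labelled with TAMRA/BHQ-2, and 525/598 nm fluorescence read kinetically. Activity taken as third-minus-first read difference, normalized to DMSO and NSC13755 controls.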
BLM inh: qHTS Assay for Inhibitors of Bloom's syndrome helicase (BLM). Potency, µM (series often up to 56.1 µM), hits mostly inhibitors. AID 2528, 2010. RecQ-like DNA helicase BLM (Homo sapiens), P54132. recombinant BLM DNA unwinding, fluorescence dequenching. 350,000 tested, 0.2% active; also: nearly all actives have a fitted effect of over 35% in size
KAT2A inh: qHTS Assay for Inhibitors of GCN5L2 | GCN5L2 HAT assay, ThioGlo1 CoA-SH fluorescence | 390,000 tested, 0.21% active | AID 504327, 2011 | Histone acetyltransferase KAT2A (Homo sapiens), Q92830 | Potency, µM (titrated, usually from 58.9 µM), hits mostly inhibitors
Target sequence (Q92830 whole entry, looked up): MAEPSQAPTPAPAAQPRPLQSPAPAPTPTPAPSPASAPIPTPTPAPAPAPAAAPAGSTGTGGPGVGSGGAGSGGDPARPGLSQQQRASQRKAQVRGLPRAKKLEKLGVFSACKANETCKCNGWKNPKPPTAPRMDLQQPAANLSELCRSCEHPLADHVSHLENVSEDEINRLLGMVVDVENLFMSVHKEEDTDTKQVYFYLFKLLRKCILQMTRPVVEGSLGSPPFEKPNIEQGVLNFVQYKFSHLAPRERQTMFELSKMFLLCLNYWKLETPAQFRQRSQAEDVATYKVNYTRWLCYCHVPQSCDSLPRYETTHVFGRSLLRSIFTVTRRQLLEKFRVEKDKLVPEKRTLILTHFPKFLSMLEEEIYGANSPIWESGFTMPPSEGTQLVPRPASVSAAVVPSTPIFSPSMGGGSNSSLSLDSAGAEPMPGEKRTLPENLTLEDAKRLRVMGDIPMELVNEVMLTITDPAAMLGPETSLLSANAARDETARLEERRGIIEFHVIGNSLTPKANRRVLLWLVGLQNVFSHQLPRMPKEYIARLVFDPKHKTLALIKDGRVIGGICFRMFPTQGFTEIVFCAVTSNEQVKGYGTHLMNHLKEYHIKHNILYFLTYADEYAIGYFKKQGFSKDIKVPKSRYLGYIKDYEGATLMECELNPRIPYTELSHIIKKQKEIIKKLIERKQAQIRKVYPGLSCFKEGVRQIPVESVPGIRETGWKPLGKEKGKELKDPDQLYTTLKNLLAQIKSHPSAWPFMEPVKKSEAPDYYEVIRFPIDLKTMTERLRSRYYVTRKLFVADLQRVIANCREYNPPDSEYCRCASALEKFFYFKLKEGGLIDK
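Titration-based screen in which CoA formation is detected via maleimide probe ThioGlo1 (50uM) turning fluorescent on thiol reaction; substrates H3(1-25) 75uM and acetyl-CoA 70uM, GCN5L2 20nM, 20 min incubation at room temperature.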
RECQ1 conf: Confirmation qHTS Assay for Inhibitors of RecQ-Like Dna Helicase 1 (RECQ1); shares compounds with RECQ1 inh-1; RECQ1 helicase DNA unwinding, fluorescence; Potency, µM (highest dose often 229 µM), most hits filed as inhibitors; 610 tested, 28% active; AID 2708, 2010; also: nearly all actives have a fitted effect of over 45% in size
ADP FP counter: Counterscreen for RECQ1 Inhibitors: ADP Fluorescence Polarization Displacement Assay; Potency, µM (series often up to 228 µM), usual class: inhibitors; 530 tested, 27% active; ADP fluorescence polarization displacement counterscreen; shares compounds with RECQ1 inh-1; AID 2711, 2010; also: nearly all actives have a fitted effect of over 45% in size
RECQ1 inh-2: Confirmation qHTS Assay for Inhibitors of RecQ-Like Dna Helicase 1 (RECQ1) - Round 2 Cherry Picks; shares compounds with RECQ1 inh-1; recombinant RECQ1 DNA unwinding, red fluorescence; Potency, µM (titrated, usually from 119 µM), usual class: inhibitors; 1,100 tested, 15% active; also: nearly all actives have a fitted effect of over 50% in size
Numbers stand for hits; 0 = inactive; ? = inconclusive; - = no result shown; [ ] = another dose, or the depositor's remark. Compounds with a hit are over-represented: about 0.87% of the library has one in this group of screens. Calls follow the shape of the dose curve; as a rule, active = well fitted curve in the direction sought with a large enough effect; inconclusive = small, poorly fitted or top-dose-only effect, or another doubt; inactive = no such curve, though single readings can be large; an effect the other way counts as inactive or inconclusive.

SMILES	TDP1 block	RECQ1 inh-1	APEX1 inh	BLM inh	KAT2A inh	RECQ1 inh-2	others
COc1cccc(CN2CC34CCC(CC3S2(=O)=O)O4)c1 (configuration not stated)	0	0	0	0	-	-
Cc1cccn2c(Nc3ccc4c(c3)OCCO4)c(-c3ccc(Br)o3)nc12	0[12.3 µM]	-	-	0	0	-
Nc1ccc2c(c1)C(=O)C(=O)c1ccccc1-2	0	0	0	?	0[0.501 µM]	-
CO[C@H]1COC(=O)C/C=C\[C@H](C)[C@@H](OC)COC(=O)[C@H](C)COC(=O)C/C=C\[C@@H]1C	0[21 µM]	0[11.5 µM]	?	0[12.4 µM]	-	-
CCN1C(=O)C(CC(=O)Nc2ccc(F)cc2)N(CCc2ccc(OC)cc2)C1=S (configuration not stated)	0	22µM	0	0	0	0
CO[C@H]1COC(=O)[C@H](C)COC(=O)[C@@H](OCc2ccccc2)/C=C\[C@@H]1C	0[21 µM]	0[11.5 µM]	?	0[12.4 µM]	-	-
CCOC(=O)C1=C(C)OC2(O)c3ccccc3C(=O)C12O (configuration not stated)	0	0	?	?	0	-
COc1cc(OC)c(NS(=O)(=O)c2c(C(=O)N3CCCCCC3)c(C)n(C)c2C)cc1Cl	0	-	-	0	0	-
O=C(O)CC/C(=C\c1ccc(N2CCCC2)c([N+](=O)[O-])c1)c1nc2ccccc2s1	-	?	?	?	0	?
CC1CCC/C(=C\Nc2ccc(O)cc2)C1=O (configuration not stated)	0	?	0	0	0	0
O=C(O)CCCCCn1c(SCC(=O)c2ccc(O)c(O)c2)nc2ccsc2c1=O	-	0	?	0	0	-
Nc1cc(=O)[nH]c(SCC(=O)Nc2ccc3c(c2)CCC3)n1	0	?	?	0	0	0
Cc1c(P(=S)(c2ccccc2)c2ccccc2)[n+]2ccccc2n1CC(=O)c1ccccc1	0	-	-	-	-	-
Cc1oc(C)c2c(=O)ccc3c(c12)OC(N)=C(C#N)C3c1ccccc1 (configuration not stated)	0	?	0	0	0	0
CCC(NC(=O)Nc1cc(OC)ccc1OC)c1c(-n2cccc2)sc2c1CCN(CC)C2 (configuration not stated)	0	-	-	0	0	-
CC(=O)Nc1ccc(S(=O)(=O)N2CCN(S(=O)(=O)c3ccc4c(c3)OCCO4)CC2)cc1	0	-	-	-	-	-
Cc1cc(O)cc(O)c1C(=O)OC1(C)C(=O)C=C2C=C(/C=C/C(=O)O)OC=C2C1=O (configuration not stated)	-	28µM	14µM	0	-	?
CCOC(=O)C1(CC2CC2)CCN(S(=O)(=O)/C=C/c2ccccc2)CC1	0	?	0	0	0	0
COc1ccc(Cn2cccc(NC(=O)Nc3cccc(OC)c3)c2=O)cc1	0	?	0	0	0	0
COc1ccccc1-c1cc(=O)c2cc(O)ccc2o1	0	0	0	0	-	-
O=C1N/C(=N/NC(=O)c2cccc3ccccc23)S/C1=C\c1ccccc1OCc1ccccc1	0	?	0	0	?	?
O=C(O)CC/C(=C\c1cccc(NC(=O)c2ccccc2Cl)c1)c1nc2ccccc2s1	-	?	?	0	0	?
COc1ccc(Cl)cc1NC(=O)Cn1c(=O)n(Cc2nc(C)no2)c(=O)c2ccccc21	0	-	-	0	0	-
O=C(O)c1ccc(N[C@@H]2OC[C@@H](O)[C@@H](O)[C@@H]2O)cc1	-	0	-	0	0	-
O=C(Nc1ccc(NC(=O)c2cccs2)cc1)c1ccc(Br)o1	-	?	?	0	0	?
SMILES	TDP1 block	RECQ1 inh-1	APEX1 inh	BLM inh	KAT2A inh	RECQ1 inh-2	others
Cc1ccc(/C=C/C(=O)c2c(C)cc(C)[nH]c2=O)cc1	0	0	0	0	0	-
CCNc1ccc(C(=O)OCC(=O)NCCN2C(=O)CSC2=O)cc1[N+](=O)[O-]	0	?	0	0	0	0
O=C(Nc1nc(-c2ccccc2)cs1)Nc1ccc(F)cc1F	0	?	0	0	0	0
COc1cccc(N2C(=O)c3ccccc3C2=O)c1	0	-	-	-	-	-
C=CCc1cccc2cc(C(=O)NC)c(=O)oc12	0	0	0	0	0	-
Cc1noc(CN(C)c2ncnc3ccc(-c4ccc5c(c4)OCO5)cc23)n1	0	-	-	-	-	-
O=C1C(Cl)=C(N2CCCCC2)C(=O)C(Cl)=C1c1cnc(N2CCCCC2)s1	0	15.8µM	20µM	14.1µM	0	-	RECQ1 conf=50.1µM;ADP FP counter=44.7µM
O=S1(=O)N=C(Oc2ccc(Br)cc2)c2ccccc21	0	-	-	-	-	-
O=C(N=c1ccn(-c2nc3ccccc3nc2NS(=O)(=O)c2ccc(Cl)cc2)cc1)c1cccs1	-	?	0	0	0	0
CC(C)(C)c1ccc(OCc2cc(=O)n3c4c(sc3n2)CCCC4)cc1	0	-	-	0	0	-
CC(=O)Cn1cnc2c(sc3nc(C)cc(C)c32)c1=O	-	0	0	0	0	-
CO[C@H]1C[C@H](O[C@H]2[C@H](C)[C@@H](O[C@@H]3O[C@H](C)C[C@H](N(C)C)[C@H]3OC(C)=O)[C@@H](C)C[C@]3(CO3)C(=O)[C@H](C)[C@@H](OC(C)=O)[C@@H](C)[C@@H](C)OC(=O)[C@@H]2C)O[C@@H](C)[C@@H]1OC(C)=O	-	-	0	-	-	-
CC(=O)Oc1ccc(C(=O)Nc2ccc3c(c2)C(=O)N(CCC(=O)O)C3=O)cc1	0	0	0	0	0[0.501 µM]	-	RECQ1 conf=?;ADP FP counter=?
Cc1ccc(S(=O)(=O)N(Cc2ccccc2)Cc2ccco2)cc1	0	0	0	0	0	-
CC1CCCN(C(=S)SCC(=O)O)C1 (configuration not stated)	0	0	0	0	0	-
c1csc(Cc2nn3c(-c4ccncc4)nnc3s2)c1	-	10µM	?	0	0	0	ADP FP counter=0
